Bioassay records as filed in PubChem.
Hits are enriched below; roughly 4% of the tested compounds scored in any of these assays.
Glioma ERSR ind = induces the endoplasmic reticulum stress response in human glioma cells; Potency, µM, for inactives: top-dose activation, usual class: activators; U87-MG GRP78 promoter luciferase reporter, 16 h; hit rate 0.02% among 420,000; note: potency is the fitted concentration of half-maximal effect; series mostly up to about 76 µM; % of control where 0% means no effect; nearly all actives have a fitted effect of over 35% in size
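Stably transfected U87-MG glioma cells carrying a GRP78-based luciferase sensor; 16 h compound incubation. Luminescence end-point read 10 min after Bright-Glo addition at room temperature.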
D1 potentiator = enhances dopamine response at the human D1 receptor; P21728; AID 504651; potentiation, % at 10 µM; HEK293 TREx D1 cells, calcium flux, dopamine EC20 potentiation; hit rate 0.036% among 360,000; in the data active = potentiation above about 30%; note: 0% is about no effect
TRHR enhancer-1 = allosteric enhancers of human TRH receptor; P34981; TRHR cells, fluo-8 calcium fluorescence, EC20 TRH enhancement; hit rate 0.66% among 360,000; AID 493056; enhancement, % at 2 µM; in the data active = enhancement above about 30%; note: 0% is about no effect
Target sequence (P34981 whole entry, looked up): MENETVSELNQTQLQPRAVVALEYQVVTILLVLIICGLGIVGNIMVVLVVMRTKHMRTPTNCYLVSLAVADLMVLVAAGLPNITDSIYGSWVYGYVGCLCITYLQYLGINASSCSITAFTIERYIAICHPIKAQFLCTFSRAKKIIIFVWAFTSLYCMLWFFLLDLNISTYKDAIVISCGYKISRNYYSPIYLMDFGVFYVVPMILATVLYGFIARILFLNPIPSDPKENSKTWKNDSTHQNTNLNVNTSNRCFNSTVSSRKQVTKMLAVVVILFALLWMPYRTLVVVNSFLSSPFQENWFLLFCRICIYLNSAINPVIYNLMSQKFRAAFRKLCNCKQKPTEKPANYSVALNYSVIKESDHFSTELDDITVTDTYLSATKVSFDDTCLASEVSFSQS
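Enhancer read-out: after compound pinning and an initial kinetic agonist-mode read, an EC20 of TRH (10 nM final) was injected and fluo-8 calcium signal (Ex 480/Em 530) followed at 1 s/cycle for 100 cycles in TRHR-expressing cells.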
D1 agonist = activates the human D1 dopamine receptor. activation, % at 2 µM. hit rate 1% among 360,000. HEK293 T-REx D1 cells, calcium flux, agonist mode; in the data active = activation above about 30%; note: 0% is about no effect
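Inducible HEK293 T-REx D1 cells, force-coupled to calcium signalling, were plated at 4000 cells/well with tetracycline and held overnight at 30 C. After no-wash calcium dye loading, compound-evoked calcium rise over 180 s flagged agonists.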
D1 antagonist = antagonists of human D1 dopamine receptor; P21728; HEK293 TREx D1 cells, calcium flux, dopamine EC80; active compounds read low; activity change, negative = inhibition, % at 10 µM; hit rate 3.2% among 360,000; AID 504652; in the data active = activity change below about -30%; note: % is set by controls: 0 for no effect and ±100 for the full control effect
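Tetracycline-induced HEK293 Trex D1 cells, force-coupled to calcium, dye-loaded; compounds added and read 180 s, then EC80 dopamine added and calcium flux tracked kinetically another 180 s.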
TRHR agonist-1 = TRH receptor (human) agonism; hit rate 0.18% among 360,000; AID 493084; activation, % at 2 µM; P34981; TRHR cells, calcium flux fluo-8, FDSS agonist mode; in the data active = activation above about 30%; note: 0% is about no effect
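Steps: seed TRHR cells overnight; add fluo-8 no-wash Ca dye, RT 30 min–1.5 h; record 10 s baseline; pin-transfer compounds; monitor fluorescence 1 cycle/s for the agonist window. Calcium increases flag candidate agonists.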
TRHR enhancer-2 = human TRH receptor allosteric enhancement confirmation. shares compounds with TRHR enhancer-1. TRH receptor cell assay, enhancer confirmation qHTS. activity change, negative = inhibition, % at 46.1 µM. 970 tested, under 10 active;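 note: compound effect scored on response to added TRH at EC20 of 10 nM; 0% is about no effect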
TRHR agonist-2 = confirmation of human TRH receptor agonists; shares compounds with TRHR enhancer-1; TRHR-expressing cells, agonist activation read-out; Potency, µM (doses to about 46.1 µM), for inactives: at the highest dose activation, hits mostly activators; hit rate 8% among 970; AID 493078; note: potency is the fitted concentration of half-maximal effect; 0% is about no effect; nearly all actives have a fitted effect of over 75% in size
An asterisk follows results filed as active; ? = inconclusive; nt = no result shown. Unless noted, calls come from the whole dose curve; as a rule, active = well fitted curve in the direction sought with a large enough effect; inconclusive = small, poorly fitted or top-dose-only effect, or another doubt; inactive = no such curve, though single readings can be large; an effect the other way counts as inactive or inconclusive.

SMILES	Glioma ERSR ind	D1 potentiator	TRHR enhancer-1	D1 agonist	D1 antagonist	TRHR agonist-1	TRHR enhancer-2	TRHR agonist-2
Cc1onc(-c2ccccc2)c1C(=O)Nc1ccc(N2CCOCC2)cc1	-0.9%	-2.7	3.4	1.3	0.0	0.1	nt	nt
Oc1ccc(C(c2nnnn2C2CCCC2)N2CCc3ccccc3C2)cc1 (stereo not given)	-8.1%	-1.4	0.7	1.6	4.3	44.6*	-12.5	0.7%
Cc1ccc(OCCSc2nnc(-c3cccs3)o2)cc1	0.6%	-1.9	-5.9	17.7	-9.1	4.9	nt	nt
Cc1nnc(NC(=O)c2sc3nc(-c4cccs4)cc(C(F)(F)F)c3c2N)s1	-8.9%	-2.4	2.1	361.2*	-30.1*	51.7*	5.5	?
C[N+]1(CCCCCCC(=O)/C=N/O)CCCCCC1	-0.1%	-7.3	42.8*	1.8	2.7	1.6	-0.6	-0.8%
O=c1[nH]c2cc([N+](=O)[O-])ccc2c2cc(Br)ccc12	-2.3%	nt	nt	nt	nt	nt	nt	nt
O=C1Nc2ccccc2/C1=C/c1ccccc1Cl	9.0%	-9.1	-2.5	-0.3	-10.0	0.4	nt	nt
CCN(C(=O)c1cccc(S(=O)(=O)N(C)C)c1)C12CC3CC(CC(C3)C1)C2	-3.9%	-5.0	2.8	12.9	-10.9	-1.5	nt	nt
CN(C)S(=O)(=O)c1cccc(C(=O)Nc2cc(Cl)ccc2O)c1	1.3%	-1.5	-2.6	9.8	-10.1	0.3	nt	nt
CCCN1C2CCCC1CC(NC(=O)c1ccc(C(C)(C)C)cc1)C2 (stereo not given)	-3.1%	4.3	8.4	8.3	10.0	0.5	nt	nt
Cc1cccc(OCC(=O)N(Cc2ccc(C)o2)C2CCS(=O)(=O)C2)c1 (stereo not given)	1.3%	-2.1	-0.4	2.9	-19.6	-1.0	nt	nt
C[C@@H](C(=O)N1CCNCC1)n1cc(CCCN=C(N)N)nn1	-2.5%	-2.1	64.1*	5.9	0.3	0.2	-2.3	-0.7%
CCC(=O)N1c2ccccc2C(C)(c2ccccc2)CC1(C)C (stereo not given)	-1.4%	-0.2	-11.3	-0.6	11.4	4.3	nt	nt
Cc1cc(C(=O)NCC2CCC3(CCN(Cc4ccc5ccccc5c4)CC3)O2)n(C)n1 (stereo not given)	-0.2%	nt	nt	nt	nt	nt	nt	nt
O=C(NC(=S)Nc1ccccc1Br)C1CCC1	4.0%	-3.9	62.5*	6.7	-19.2	0.0	-7.5	3.0%
CCc1cc(-c2n[nH]c(C)c2-c2nc(C)cs2)c(O)cc1OC	-0.1%	-1.1	45.2*	3.8	-0.1	1.2	?	2.0%
COc1ccccc1CNC(=O)c1ccc(OC(F)F)c(OC)c1	-2.6%	-4.8	51.5*	0.6	5.8	-0.6	-5.5	0.7%
Cc1cccc(C)c1NC(=O)CN(C)C(=O)CSCc1c(C)noc1C	-4.0%	-0.8	13.4	0.1	18.2	-0.8	nt	nt
CCc1nc(SC)[nH]c(=O)c1C	-4.2%	-1.1	43.1*	1.3	26.0	-1.0	-0.8	-0.3%
COc1ccc(Nc2cc(O)c3ncccc3c2)cc1	nt	-8.1	-2.0	0.4	-2.6	-0.5	nt	nt
COC(=O)NC(/C(C(=O)OC)=C(\C)NCc1ccccc1)c1ccc(Cl)cc1 (stereo not given)	-1.9%	nt	nt	nt	nt	nt	nt	nt
COc1ccc(CNCCC(c2ccccc2)c2ccc(OC(C)C)cc2)cc1OC (stereo not given)	-2.0%	-6.6	19.5	22.7	12.4	1.1	nt	nt
O=C(c1ccc(N2CCC(NCCCn3ncc4ccccc43)CC2)cc1)N1CCc2ccccc2C1	-2.4%	nt	nt	nt	nt	nt	nt	nt
Cc1ccc2cc(NC(=O)Cc3ccccc3)ccc2n1	-7.2%	1.6	3.1	0.5	-7.1	0.2	nt	nt
COc1ccc(/C=C2\SC(=O)N(CC(=O)NCCCn3ccnc3)C2=O)cc1	4.8%	-7.2	0.1	2.3	-12.2	0.0	nt	nt
